# Results published in the supplement of paper PMC10338343.
# ± gives the standard deviation.
# System: MILI (PIWIL2) piRISC loaded with L1MC piRNA (26 nt)
# Test: pre-steady-state target cleavage rate (min^-1); guide: L1MC piRNA 5'p-UAACUAAAUACUAUGCAAGCUGUAGG; higher = faster piRNA-guided slicing of the target
# Conditions: auxiliary factor: none (no GTSF1)
# In short: (§1)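 A transcribed, DNA-blocked target RNA library (0.1 nM) and 1 nM active affinity-purified piRISC bearing one synthetic guide were incubated in HEPES–potassium acetate buffer at 33 °C for 0–8 or 0–960 min, either with or without 500 nM GTSF1 partner protein. Uncleaved targets were sequenced, normalised to depth and to weakly complementary targets, and pooled over three trials, with k3 capped at 0.0001 min^-1. The pre-steady-state cleavage rate was derived with a burst-and-steady-state fit.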
row,Sequence,pre-steady-state target cleavage rate
1,UCCUCCUUCAGCUUGGAUAGUAUUUAGUUA,0.0086 ± 0.0023
2,UCCUGGUACAGCUUCAUAGUAUUUAGUUA,0.00866 ± 0.0031
3,UCCUGGUACACCUUGCAUAGUAUUUAGUAA,0.00413 ± 0.0031
4,UCCUGGAACACCUUGCAUAGUAUUUAGUUA,0.00811 ± 0.0025
5,UCCUGGAAGAGCUUGCAUAGUAAUUAGUUA,0.00468 ± 0.0028
6,UCCUGGAUGAGCUUGCAUAGUAUUAAGUUA,0.00479 ± 0.0019
7,UCCUGGUACAGCUUGCAUUGUAUUUAGUUA,0.0101 ± 0.0041
8,UCCUGGAUCAGCUUGCAUAGUACUUAGUUA,0.00683 ± 0.0023
9,UCCUGCUACAGCUAGCAUACUAUUUAGUUA,0.0037 ± 0.0024
10,UCCUGCUACAGCUUUGCAUAGUAUUUAGUUA,0.00559 ± 0.0027
11,UCCUGCAACAGCUUGCAAAGUAUUUAGUUA,0.00683 ± 0.0024
12,UCCUGGAUGUGCAUGCAUAGUAUUUAGUUA,0.0095 ± 0.0025
13,UCCUCCUACAGCUUGCAAGUAUUUAGUUA,0.00449 ± 0.0021
14,UCCUGGUACAGCUUGCAUAGUAUUAUAGUUA,0.00483 ± 0.003
15,UCCUGGAUCUGCUUGCAUAGUAUUUUGUUA,0.00429 ± 0.0026
16,UCCUGGAUCUGCUUGCAUACUAUUUAGUUA,0.0043 ± 0.0023
17,UCCUGGUUCAGCUUGCAUAGUAUUAAGUUA,0.00855 ± 0.0027
18,UCCUGGAUGAGCUUGAAUAGUAUUUAGUUA,0.00728 ± 0.0023
19,UCCUCCUAUCAGCUUGCAUAGUAUUUAGUUA,0.00786 ± 0.0023
20,UCCUGGAUGAGCUUAGCAUAGUAUUUAGUUA,0.0041 ± 0.0027

row,Sequence,pre-steady-state target cleavage rate
1,UCCUGGAUGAGCAUGCAUAGUAUUUAGUUA,0.00939 ± 0.0029
2,UCCUGGAUCAGCUUGCAUAGUAUAUUAGUUA,0.00593 ± 0.0025
3,UCCUCGUACACCUUGCAUAGUAUUUAGUUA,0.00634 ± 0.0021
4,UCCUGCUACACGUUGCAUAGUAUUUAGUUA,0.0118 ± 0.0026
5,UCCUGGUACUGCUUGCAUAGUAUUUAGUUA,0.0139 ± 0.0037
6,UCCUGGAUGUGCUUGCCUAGUAUUUAGUUA,0.012 ± 0.003
7,UCCUGGAACAGCUUGCAUAGUAUUUAGUUA [g2:g23:cont:t1A],0.0103 ± 0.0024
8,UCCUCCUACAGCUUGCAUAGUAUUUACGUUA,0.00757 ± 0.0026
9,UCCUGGUACAGCUUGCAUGGUAUUUAGUUA,0.0136 ± 0.0044
10,UCCUGCUACAGCUUGCAUAGUAUUCUAGUUA,0.00709 ± 0.0024
11,UCCUGGAUCAGGUUGCAAAGUAUUUAGUUA,0.00902 ± 0.0027
12,UCCUGGAUGACGCUUGCAUAGUAUUUAGUUA,0.00493 ± 0.0037
13,UCCUGCUACAGCUUGCAAAGUAUUAAGUUA,0.00367 ± 0.0025
14,UCCUGGAUGUGCUGUGCAUAGUAUUUAGUUA,0.00886 ± 0.004
15,UCCUCCUACAGCGUUGCAUAGUAUUUAGUUA,0.0063 ± 0.0021
16,UCCUCCUAGAGCUUGCAUUGUAUUUAGUUA,0.00709 ± 0.0021
17,UCCUGGAUCUCCUUGCAUAGUAUUUAGUAA,0.00367 ± 0.0019
18,UCCUCCUACAGCUUGCAUAGUAUUUCAGUUA,0.0049 ± 0.0029
19,UCCUGCUACUGCUUGCAUAGUAUUUUGUUA,0.00318 ± 0.0029
20,UCCUCCCUACAGCUUGCAUAGUAUUUAGUUA,0.0107 ± 0.0027

# System: EfPiwi piRISC loaded with L1MC piRNA (26 nt)
# Test: pre-steady-state target cleavage rate (min^-1); auxiliary factor: 500 nM Ephydatia muelleri Gtsf1; guide: L1MC piRNA 5'p-UAACUAAAUACUAUGCAAGCUGUAGG; MIWI and MILI are mouse PIWI proteins and EfPiwi is from a freshwater sponge; tags in brackets are library labels; higher = faster piRNA-guided slicing of the target
# Conditions: not given
# In short: as §1
row,Sequence,pre-steady-state target cleavage rate
1,UCCUCCUUCAGCUUGGAUAGUAUUUAGUUA,0.0562 ± 0.013
2,UCCUGGUACAGCUUCAUAGUAUUUAGUUA,0.0159 ± 0.0055
3,UCCUGGUACACCUUGCAUAGUAUUUAGUAA,0.00351 ± 0.0028
4,UCCUGGAACACCUUGCAUAGUAUUUAGUUA,0.0061 ± 0.0032
5,UCCUGGAAGAGCUUGCAUAGUAAUUAGUUA,0.00806 ± 0.0027
6,UCCUGGAUGAGCUUGCAUAGUAUUAAGUUA,0.00469 ± 0.0021
7,UCCUGGUACAGCUUGCAUUGUAUUUAGUUA,0.00513 ± 0.002
8,UCCUGGAUCAGCUUGCAUAGUACUUAGUUA,0.0145 ± 0.0031
9,UCCUGCUACAGCUAGCAUACUAUUUAGUUA,0.0063 ± 0.0019
10,UCCUGCUACAGCUUUGCAUAGUAUUUAGUUA,0.0161 ± 0.0053
11,UCCUGCAACAGCUUGCAAAGUAUUUAGUUA,0.022 ± 0.0052
12,UCCUGGAUGUGCAUGCAUAGUAUUUAGUUA,0.00855 ± 0.0029
13,UCCUCCUACAGCUUGCAAGUAUUUAGUUA,0.00641 ± 0.0026
14,UCCUGGUACAGCUUGCAUAGUAUUAUAGUUA,0.00555 ± 0.0023
15,UCCUGGAUCUGCUUGCAUAGUAUUUUGUUA,0.0153 ± 0.0053
16,UCCUGGAUCUGCUUGCAUACUAUUUAGUUA,0.00859 ± 0.0023
17,UCCUGGUUCAGCUUGCAUAGUAUUAAGUUA,0.00579 ± 0.0021
18,UCCUGGAUGAGCUUGAAUAGUAUUUAGUUA,0.00419 ± 0.0027
19,UCCUCCUAUCAGCUUGCAUAGUAUUUAGUUA,0.0677 ± 0.018
20,UCCUGGAUGAGCUUAGCAUAGUAUUUAGUUA,0.0344 ± 0.0086

row,Sequence,pre-steady-state target cleavage rate
1,UCCUGGAUGAGCAUGCAUAGUAUUUAGUUA,0.0207 ± 0.0065
2,UCCUGGAUCAGCUUGCAUAGUAUAUUAGUUA,0.127 ± 0.043
3,UCCUCGUACACCUUGCAUAGUAUUUAGUUA,0.1 ± 0.029
4,UCCUGCUACACGUUGCAUAGUAUUUAGUUA,0.0175 ± 0.0063
5,UCCUGGUACUGCUUGCAUAGUAUUUAGUUA,0.0105 ± 0.0034
6,UCCUGGAUGUGCUUGCCUAGUAUUUAGUUA,0.00934 ± 0.0027
7,UCCUGGAACAGCUUGCAUAGUAUUUAGUUA [g2:g23:cont:t1A],0.0806 ± 0.018
8,UCCUCCUACAGCUUGCAUAGUAUUUACGUUA,0.00783 ± 0.0029
9,UCCUGGUACAGCUUGCAUGGUAUUUAGUUA,0.00828 ± 0.0033
10,UCCUGCUACAGCUUGCAUAGUAUUCUAGUUA,0.0043 ± 0.002
11,UCCUGGAUCAGGUUGCAAAGUAUUUAGUUA,0.0172 ± 0.0054
12,UCCUGGAUGACGCUUGCAUAGUAUUUAGUUA,0.0537 ± 0.014
13,UCCUGCUACAGCUUGCAAAGUAUUAAGUUA,0.00445 ± 0.0021
14,UCCUGGAUGUGCUGUGCAUAGUAUUUAGUUA,0.00568 ± 0.0024
15,UCCUCCUACAGCGUUGCAUAGUAUUUAGUUA,0.0299 ± 0.009
16,UCCUCCUAGAGCUUGCAUUGUAUUUAGUUA,0.018 ± 0.0048
17,UCCUGGAUCUCCUUGCAUAGUAUUUAGUAA,0.00383 ± 0.0026
18,UCCUCCUACAGCUUGCAUAGUAUUUCAGUUA,0.00437 ± 0.0022
19,UCCUGCUACUGCUUGCAUAGUAUUUUGUUA,0.0061 ± 0.0024
20,UCCUCCCUACAGCUUGCAUAGUAUUUAGUUA,0.0606 ± 0.017
